Screens: PubChem, National Center for Advancing Translational Sciences (NCATS)
Hits are enriched below; roughly 2.8% of the tested compounds scored in any of these assays.
KDM5B inh = Primary screen for KDM5B Histone Demethylases FDH-coupled qHTS. 2.6% of 220,000 active. KDM5B demethylase, FDH-coupled NADH fluorescence (FDH is formaldehyde dehydrogenase). Potency, µM (doses to about 57.7 µM), hits mostly inhibitors; also: potency is read from the fitted curve at half-maximal effect; 0% is about no effect; nearly all actives have a fitted effect of over 70% in size
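Inhibition is measured as reduced NADH fluorescence generation from FDH coupling to formaldehyde release. Truncated KDM5BΔAP at 200 nM final acts on H3K4me3 peptide (12.5 µM in substrate mix) in pH 7.5 HEPES buffer with Tween-20, 30 min, room temperature.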
IP6K1 inhibitor = Primary qHTS assay for small molecule inhibitors of Inositol hexaphosphate kinase 1 (IP6K1). Inositol hexakisphosphate kinase 1 (Homo sapiens), Q92551. IP6K1 kinase, ADP-Glo luminescence, 2 h; stronger effect = lower value. activity change, % (series mostly up to about 58 µM). 0.81% of 140,000 active. AID 1645851, 2021; in the data active = activity change below about -25%; also: % is scaled to controls: 0 for no effect and ±100 for the full control effect
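ADP-Glo luminescence measures ADP made by human IP6K1 during a 2 h RT reaction with ATP/IP6 (mix at 1.3 mM/130 uM); top library doses 57.5 and 19.1 uM final.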
SNCA expr inh = Primary qHTS assay for inhibitors of alpha-synuclein gene (SNCA) expression. HEK-293 SNCA-luciferase knock-in, luminescence, 24 h. Potency, µM (top dose mostly 57.2 µM), for the others: top-dose activity change, negative = inhibition, hits mostly inhibitors. 0.17% of 140,000 active;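 also: potency is read from the fitted curve at half-maximal effect; plate controls were DMSO cells for no effect and cell-free wells for full effect; nearly all actives have a fitted effect of over 45% in size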
SNCA viab count = GF-AFC viability counterscreen for inhibitors of alpha-synuclein gene (SNCA) expression | HEK-293-SNCA-luc viability, GF-AFC fluorescence, 24 h | Potency, µM (series often up to 57.1 µM), for inactives: at the highest dose activity change, negative = cytotoxicity, most hits filed as cytotoxic | 0.12% of 150,000 active | AID 1671193, 2021;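 also: potency is read from the fitted curve at half-maximal effect; 0% = DMSO-treated cells and -100% = medium-only wells without cells; nearly all actives have a fitted effect of over 30% in size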
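Cytotoxicity counterscreen: after 24 h compound treatment of genome-edited SNCA-luciferase HEK-293 cells, live-cell protease substrate GF-AFC read by fluorescence after 30 min; activity scaled between DMSO (0%) and medium-only (-100%), curves Hill-fitted.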
* hit, by the source's call; i = inactive; ? = inconclusive; . = no result given; [ ] = remark or other dose. Unless noted, calls follow the shape of the dose curve; as a rule, active = well fitted curve in the direction sought with a large enough effect; inconclusive = small, poorly fitted or top-dose-only effect, or another doubt; inactive = no such curve, though single readings can be large; an effect the other way counts as inactive or inconclusive.

SMILES	KDM5B inh	IP6K1 inhibitor	SNCA expr inh	SNCA viab count
O=C(c1ccc2c(c1)OCO2)N1CC2(C1)C(=O)Nc1ccccc12	i	-16.2	-5.3%	-1.8%
CCc1noc(-c2ccn3c(CNC(=O)Cc4ccc(C)cc4)nnc3c2)n1	28.2µM*	-0.1	-4.4%	1.8%
Cn1ccc2c(C(=O)NCc3cccnc3)nc(-c3cccc(F)c3)cc21	22.4µM*	2.2	-7.5%[87.6 µM]	-8.7%[87.6 µM]
COc1ccc(Cl)cc1NC(=O)CSC1=C(C#N)C(c2ccc(OC)c(OC)c2)CC(=O)N1 (stereo unspecified)	i	.	.	.
O=C1[C@@H]2C[C@@H](CN2Cc2ccccc2)Oc2ccccc2N1CC1CC1	i	8.9	6.7%[87.6 µM]	-6.9%[87.6 µM]
Cc1nc(C)c(C(=O)N2CC(Oc3ccc(-c4nc(-c5ccccc5)no4)cc3)C2)s1	i	9.6	69.2%	-0.4%
N#Cc1cccc(CN2CC(COc3ccccc3)C3(C2)CN(c2ccccc2)C3)c1 (stereo unspecified)	39.8µM*	12.2	-21.4%[87.6 µM]	-4.5%[87.6 µM]
O=C(c1ccc2c(c1)OCO2)N1CCC(c2nnc3n2CCNC3)CC1	50.1µM*	11.3	-11.8%	3.7%
O=C(c1ccoc1)N1CCN(c2nnc3ccccn23)CC1	31.6µM*	16.7	-1.0%	7.0%
COc1ccc(C(=O)N2CCN(c3cc(-c4ccc(Cl)cc4)[nH]n3)CC2)cc1	i	14.9	-10.8%	-9.4%
Cc1nc(NC2CCCC2)sc1C(=O)NCCC(C)C	i	.	.	.
CCC(C)NC(=O)c1ccc(-c2cccc(C#N)c2)o1 (stereo unspecified)	25.1µM*	12.8	35.1%	-8.9%
COC[C@@H]1CN(c2ncccn2)C[C@H]1C(=O)Nc1ccc(OC)nc1	25.1µM*	4.3	20.9%	3.1%
CCCc1noc(-c2cccn3c(CNC(=O)C4CCC4)nnc23)n1	28.2µM*	2.7	12.6%	-3.0%
COc1ccc(C2(C(=O)N3CCCC(c4[nH]ccc4C(N)=O)C3)CC2)cc1 (stereo unspecified)	i	32.6	?	-0.8%[12.5 µM]
O=C(Cn1ccn2nc(-c3ccc(F)cc3)c(CO)c2c1=O)Nc1cc(F)ccc1Cl	i	5.3	?	-18.3%
C#CCNC(=O)c1nc(C(C)(C)C)c2cnccn12	50.1µM*	-15.0	-4.6%[87.6 µM]	3.4%[87.6 µM]
CC(C)c1noc(-c2cn(C3CCN(C(=O)c4cccc5[nH]ccc45)C3)nn2)n1 (stereo unspecified)	22.4µM*	-5.6	?	7.6%
COc1ccc(C2(C(=O)N3CCN(c4ncccn4)CC3)CCOCC2)cc1	i	-20.9	1.0%	1.1%
c1cc(CN2CCOCC2)cc(-c2cnn3ccccc23)c1	31.6µM*	-15.5	6.6%	2.0%
O=S1(=O)NCC2(CCN(Cc3ccc(Cl)s3)CC2)Oc2ncccc21	?	2.2	-21.0%	-7.8%
CCc1noc(-c2cccn3c(CNC(=O)Cc4ccccc4OC)nnc23)n1	?	12.9	3.2%	0.5%
CC(C)N1CCN(C(=O)C2Cn3cccc3C(=O)N2C)CC1 (stereo unspecified)	.	6.0	?	-4.4%
COC(=O)c1cccc(COC(=O)C2=NN(C3CCS(=O)(=O)C3)C(=O)CC2)c1 (stereo unspecified)	i	.	.	.
COC(=O)[C@@H]1Cc2nc[nH]c2CN1Cc1ccc(OC)c2ccccc12	31.6µM*	18.4	-9.9%[87.6 µM]	-0.6%[87.6 µM]
SMILES	KDM5B inh	IP6K1 inhibitor	SNCA expr inh	SNCA viab count
O=C1CC2(CCN(C(=O)c3ccccn3)CC2)Oc2ccccc21	31.6µM*	5.1	-2.7%[87.6 µM]	-0.4%[87.6 µM]
COCCN1C(=O)c2ccccc2C(C(=O)NCc2ccccc2Cl)C12CCCC2 (stereo unspecified)	?	7.9	5.2%	-0.1%
O=C(NCc1nnc2ccc(-c3ccccc3)nn12)c1ccccn1	28.2µM*	34.1	14.1%	5.0%
COc1cccc(-c2cc3c(=O)n(CCNC(=O)c4ccccc4Cl)ccn3n2)c1	i	-7.9	42.6%	-8.6%
O=C(Cc1cccc(C(F)(F)F)c1)N1CCN(c2nnc3ccc(Cl)cn23)CC1	25.1µM*	4.3	-11.0%	-1.2%
CCOc1ccc(C2Cn3nnc(-c4nc(-c5ccccc5OC)no4)c3CO2)cc1 (stereo unspecified)	?	-7.2	-14.1%	6.3%
O=C1[C@@H]2C[C@@H](CN2Cc2nccs2)Oc2ccccc2N1Cc1ccc(OC(F)(F)F)cc1	28.2µM*	0.4	-14.8%	-19.5%
COc1ccc(NC(=O)c2cc(NC(=O)C3CCC3)cc3nc(C)ccc23)cc1	25.1µM*	7.1	2.8%	-9.2%
O=C1Nc2ccc(-c3ccc4c(c3)OCO4)cc2C(=O)N2CCN(C(=O)NC3CCCCC3)C[C@H]12	11.2µM*	-9.4	-5.7%	-23.9%
CNCCN1C(=O)CC[C@H]2CN(C(=O)COc3cccnc3)CC[C@H]21	i	-0.6	4.5%	-3.4%
COCc1nc2nc(-c3ccccc3)c(-c3ccc(N4CCN(C)CC4)nc3)cc2n1C	35.5µM*	2.9	-5.8%[87.6 µM]	0.7%[87.6 µM]
CCCCN1CCN(C(=O)c2cc(-c3ccncc3)nc3ccccc23)CC1	i	.	.	.
COC(=O)CNC(=O)c1nc(-c2c(C)cccc2C)c2ccccn12	28.2µM*	17.7	-6.5%	3.0%
Cc1ccc(C2Cn3nnc(-c4noc(-c5ccc(C)s5)n4)c3CO2)cc1 (stereo unspecified)	12.6µM*	-15.3	-1.2%	5.0%
COCc1nc2nc(-c3ccccc3)c(-c3ccnc(OC)c3)cc2n1C	i	7.0	-16.3%[87.6 µM]	4.2%[87.6 µM]
Cn1cc(CN2CCNc3cnc(-c4ccccc4)cc3C2)cn1	28.2µM*	-21.4	-28.1%[87.6 µM]	-7.4%[87.6 µM]
COc1ccccc1-c1ccnc(N[C@H]2CO[C@H]3[C@@H]2OC[C@@H]3NC(=O)c2ccc(C)cc2)n1	?	-0.3	5.1%	-3.4%
Cc1ccc(/C=C(/C#N)C(=O)NC2CCCCC2C)s1 (stereo unspecified)	i	.	.	.
COCCNC(=O)c1nc(-c2c(C)cccc2C)c2ccccn12	35.5µM*	8.7	-19.2%[87.6 µM]	6.6%[87.6 µM]
NC(=O)CN1C(=O)[C@@H]2CN(S(=O)(=O)c3ccc(F)cc3)CCN2C1=O	i	4.9	21.0%[87.6 µM]	14.6%[87.6 µM]
O=C(NCc1ccc(F)cc1)c1nc(-c2ccc(Cl)cc2Cl)c2cnccn12	56.2µM*	11.6	?	-9.0%
N#Cc1ccc(CN2CCC3(CN[S+](=O)([O-])c4cnccc4O3)C2)cc1 (stereo unspecified)	i	-3.5	0.4%	3.8%
Cn1ncc2c(C(=O)NCCc3ccc(Cl)cc3)cc(-c3ccc(Cl)cc3)nc21	?	2.0	?	-8.8%
O=C(NC1CCN(c2cc(-c3cccs3)[nH]n2)C1)c1ccc(F)c(F)c1 (stereo unspecified)	12.6µM*	-4.4	2.6%	-8.7%
CC(C)(O)Cn1c(NC(=O)c2ccc(-c3cn[nH]c3)s2)nc2cc(CN3CCOCC3)ccc21	.	.	3.41µM*	?
Cc1ccc(-c2n[nH]c(=O)c3ccccc23)cc1S(=O)(=O)NC1CCCCC1	i	.	.	.
COc1ccc(NC(=O)O[C@@H]2CO[C@H]3[C@@H]2OC[C@@H]3NC(=O)Nc2ccc(C(C)=O)cc2)cc1	i	3.3	21.0%	-2.8%
